Sampled rows, rich in hits. Any-hit rate of the full collection: about 19%.
DT40 TDP1 CPT = DT40-hTDP1 cell growth loss with CPT. chicken DT40 Tdp1-/-;hTDP1 cells + 20 nM CPT, ATP luminescence, 48 h. Potency, µM (top dose mostly 46.2 µM), for inactives: top-dose activity change, negative = growth inhibition, actives largely listed as inhibitors. 420,000 compounds, 12% hits. AID 686979; note: potency is the fitted concentration of half-maximal effect; nearly all actives have a fitted effect of over 55% in size
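Cell growth measured by CellTiter-Glo luminescence after a minimum 48 h, 37 C compound exposure with 20 nM CPT in Tdp1-knockout DT40 cells stably expressing hTDP1, seeded 400/well; qHTS titration format.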
TDP1 cell noCPT = qHTS for Inhibitors of human tyrosyl-DNA phosphodiesterase 1 (TDP1): qHTS in cells in absence of CPT. 420,000 compounds, 15% hits. DT40 Tdp1-/- hTDP1 cells, no CPT, ATP luminescence, 48 h. Potency, µM (doses to about 46.2 µM), without a hit: at the top dose activity change, negative = growth inhibition, actives largely listed as inhibitors. AID 686978, 2013; note: potency is the fitted concentration of half-maximal effect; nearly all actives have a fitted effect of over 55% in size
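No-CPT arm: Tdp1-/-;hTDP1 DT40 cells (400/well) plus compounds, incubated ≥48 hr at 37 °C. Readout CellTiter-Glo luminescence.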
HT1080 IDH1KD tx = toxicity to HT-1080 IDH1 knockdown cells (counter line); Potency, µM (top dose mostly 46.1 µM), inactives show at the top dose activity, negative = toxicity, most hits filed as cytotoxic; AID 686971; 360,000 compounds, 2% hits; HT-1080 IDH1 knockdown viability, ATP luminescence, 48 h;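 note: potency is the fitted concentration of half-maximal effect; 0% = DMSO wells and -100% = cell-free medium wells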
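In this qHTS, HT-1080 cells depleted of IDH1 are exposed for 48 h at 37 °C to compound titrations. Toxicity is scored from CellTiter-Glo luminescence, with DMSO as full viability and medium alone as none.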
HT1080-NT tox = kills 2HG-producing HT-1080-NT fibrosarcoma cells | 360,000 compounds, 1.6% hits | Potency, µM (series often up to 46.1 µM), for the others: top-dose activity, negative = less viability, actives largely listed as cytotoxic | HT-1080-NT fibrosarcoma viability, CellTiter-Glo ATP luminescence, 48 h;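 note: NT is the 2HG producing partner of a matched IDH1 knockdown line; potency is the fitted concentration of half-maximal effect; 0% = DMSO-treated cells and -100% = media-only wells without cells; nearly all actives have a fitted effect of over 55% in size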
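A 48-hour cytotoxicity screen used HT-1080-NT cells plated 2 hours before compound delivery. ATP-based CellTiter-Glo luminescence measured viability, normalized to DMSO and no-cell controls.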
IL-1B inflam inh = inflammasome signaling inhibition, IL-1 beta readout; 360,000 compounds, 4.7% hits; THP-1 LPS/ATP IL-1B secretion, AlphaLISA, 16 h; active compounds read low; activity change, % at 57.5 µM; in the data active = activity change below about -50%; inconclusive = mostly about -30% to -49%
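THP-1 cells pretreated 1 hr with compounds (up to 57.5 uM final), then stimulated with LPS (250 ng/mL final) plus ATP (1.25 mM final); secreted IL-1B measured by AlphaLISA after 16 hr, decreased signal indicating inhibition.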
The depositor's hits bear a star; ? = inconclusive; . = no result shown; [ ] = another dose, or the depositor's remark. Unless noted, calls come from the whole dose curve; as a rule, active = well fitted curve in the direction sought with a large enough effect; inconclusive = small, poorly fitted or top-dose-only effect, or another doubt; inactive = no such curve, though single readings can be large; an effect the other way counts as inactive or inconclusive. Unless noted, % is set by controls: 0 for no effect and ±100 for the full control effect.

SMILES | DT40 TDP1 CPT | TDP1 cell noCPT | HT1080 IDH1KD tx | HT1080-NT tox | IL-1B inflam inh
COc1ccc(C)cc1NC(=O)c1ccc(=O)n(Cc2ccccc2)c1 | ? | 23µM* | . | . | .
C/C(=N\N1CCN(C)CC1)c1ccc(Cl)c(Cl)c1 | -1% | ? | 5% | 0% | -14
Cc1nc2sccn2c1-c1csc(NCc2ccccc2)n1 | 16µM* | 13µM* | 7% | ? | -73*
c1ccc(Cn2c(SCc3nc4ccccc4s3)nnc2-c2ccco2)cc1 | 15µM* | ? | -5% | -3% | -15
COC(=O)c1ccc(CSc2nc3ccccc3c(=O)n2C)o1 | 15µM* | ? | -1% | -17% | ?
Cc1ccc(C(=O)CCC(=O)N2CCN(c3ccccc3O)CC2)cc1 | ? | ? | ? | -40% | 8
COC(=O)c1ccc(Nc2nnc(-c3ccc(C)c(S(=O)(=O)N4CCN(C)CC4)c3)c3ccccc23)cc1 | ? | 23µM* | . | . | .
CCC(C)(C(=O)NC1CCCC1)N(Cc1cccs1)C(=O)c1ccc2c(c1)OCO2 (stereo unspecified) | 18µM* | 21µM* | -13% | -2% | -14
CC1(C)Oc2ccc(NC(=O)c3ccco3)cc2O1 | ? | ? | -8% | -10% | -4
COC(=O)[C@@]12C[C@@H](CC(=O)NCCc3ccccc3OC)C(=O)N(CCc3ccc(OC)c(OC)c3)C1=CCC(C)(C)C2 | 23µM* | ? | ? | ? | -4
CC1(C)CC2(OC2c2ccccc2)C(=O)c2ccccc21 (stereo unspecified) | -3% | ? | 5% | 3% | -14
COc1ccc(CCNC(=S)N2CCN(S(=O)(=O)c3ccccc3)CC2)cc1 | ? | ? | 2% | 5% | 0
CC1CCN(C(=O)CSc2nc(-c3ccc(F)cc3)cc(C(F)(F)F)n2)CC1 | 21µM* | ? | . | . | .
Cc1cccc(-c2noc(-c3ccc(N4CCN(C)CC4)c([N+](=O)[O-])c3)n2)c1 | ? | 23µM* | . | . | .
COc1ccc(NC(=O)c2oc3ccccc3c2NC(=O)Cc2ccc(F)cc2)c(OC)c1 | 12µM* | 8.2µM* | . | . | .
C[C@H]1CN([C@@H](C)CO)C(=O)CCCn2nncc2CO[C@@H]1CN(C)Cc1cccc2c1OCCCO2 | 5% | 7% | 2% | 2% | -7
Cc1ccc(/C=C2\Oc3cc(OCC(=O)NN)ccc3C2=O)o1 | -8% | -19% | -22% | ? | -13
C[C@H]1C[C@H]2[C@@H]3CCC4=CC(=O)C=C[C@]4(C)[C@@]3(Cl)[C@@H](O)C[C@]2(C)[C@@]1(O)C(=O)CO | ? | ? | 13% | ? | -59*
CC(c1ccccc1C(O)c1ccccc1)N(C)C (stereo unspecified) | -6% | -1% | 4% | -6% | -10
CC1(C)c2cc(O)ccc2OC1N1CCOCC1 (stereo unspecified) | -13% | 11% | -7% | 0% | -2
CN(C)C(=O)C1C2NC(=S)N(c3cccc(Cl)c3)C1(C)Oc1ccc(Cl)cc12 (stereo unspecified) | -17% | -24% | -23% | -26% | ?
COc1cc(NCCCn2cnc3c(OCc4ccccc4)ncnc32)cc(OC)c1OC | ? | ? | 5% | 2% | -4
CCc1ccc(NC(=O)CCCn2nc(CC)n3c(cc4occc43)c2=O)cc1 | ? | -21% | -6% | 8% | -1
CN(C)C(=O)c1ccc(NC(=O)COC(=O)/C=C/c2cccs2)cc1 | 5% | 7% | -3% | -6% | -11
O=C(NCCc1ccccc1)c1ccc2c(c1)S(=O)(=O)c1ccccc1C2=O | ? | 13µM* | -26% | -11% | -7
SMILES | DT40 TDP1 CPT | TDP1 cell noCPT | HT1080 IDH1KD tx | HT1080-NT tox | IL-1B inflam inh
COc1ccc(Cl)cc1NC(=O)Cn1c(=O)n(Cc2ccc(F)cc2)c(=O)c2cccnc21 | ? | 9.2µM* | . | . | .
Cc1ccc(C(=O)N(C)CC(=O)Nc2cccc(C)c2C)o1 | 2% | -10% | 9% | 0% | -1
CCCCCCCCN1C(=O)[C@H](CC(=O)NCc2cccs2)C[C@@]2(C(=O)OCC)CCCC=C12 | ? | 16µM* | ? | ? | -62*
Oc1ccc(-c2nc3c4c(ncn3n2)-c2ccccc2CC42CCCC2)cc1 | 15µM* | 16µM* | 17% | 12% | -1
COc1nc(N(C)S(=O)(=O)c2ccc(C)cc2)nc(C)c1Br | ? | ? | 6% | 3% | 11
N#CC(C#N)=C1C=CC=CN1/C(=C\c1ccco1)C(=O)c1ccc(Cl)cc1 | 0.58µM* | 0.92µM* | ? | ? | -101*
CCOC(=O)c1c(NC(=O)c2cc(-c3ccc(Cl)cc3)on2)sc(C)c1C | -2% | -14% | . | . | .
COc1ccc(CNc2ncnc3ccc(-c4c(C)noc4C)cc23)c(OC)c1 | -7% | ? | . | . | .
Cc1cc(-c2ccccc2C(=O)NC2CCCCC2)on1 | 2% | -12% | 12% | 8% | .
COc1ccc(NC(=O)C2(C)CCN2Cc2ccc(OC)c3ccccc23)cc1OC (stereo unspecified) | ? | 23µM* | 23µM* | ? | -26
CN(C)/C(=N\S(=O)(=O)c1ccccc1)c1ccc(F)cc1 | -10% | 9% | 1% | -3% | 15
O=[N+]([O-])c1ccc(CN2CCOCCOCCOCC2)cc1 | -8% | -2% | 1% | -14% | 17
NC(=S)NNC(=O)Nc1cccc(Cl)c1 | -4% | 0% | 16% | 18% | 1
COC(=O)[C@@]12C[C@@H](CC(=O)NCc3ccc(OC)c(OC)c3)C(=O)N(Cc3ccco3)C1=CCC(C)(C)C2 | ? | ? | -13% | -18% | -15
Cc1ccccc1Cn1nnc(-c2ccc(F)cc2)n1 | -25% | 24% | 2% | 12% | 24
COc1cc(NS(=O)(=O)c2ccc(NC(=O)c3cccnc3)cc2)ncn1 | 5% | 19% | 16% | 11% | 36
CCOCCn1ccc2c(OCC(=O)Nc3ccccc3OC)cccc2c1=O | ? | ? | -23% | ? | -60*
NC(N)=NC(N)=Nc1cccc2ccccc12 | ? | ? | 9% | 10% | -7

Bioassay records as filed in PubChem.
